Assay [1] is described as follows: growth inhibition of DIPG glioma cells, dose response, cell-based, SU-DIPG-XIII, MIPE4.0, CellTiter-Glo, qHTS (AID 1347061; cut-off not given, nearly all actives have AC50 up to about 37 µM;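 also: cells exposed to compound for 48 hours before readout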). The conditions noted are these: SU-DIPG-XIII viability, CellTiter-Glo ATP luminescence. A general note: Cellular ATP, detected with luciferase, serves as a proxy for viable cell number.
Assay [2] can be described thus: growth inhibition of DIPG glioma cells, dose response, cell-based, JHH-DIPG-1, MIPE4.0, CellTiter-Glo, qHTS (AID 1347062; cut-off not given, nearly all actives have AC50 up to about 27 µM;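 as to AC50: cells exposed to compound for two days before readout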). The conditions noted are these: JHH-DIPG-1 viability, CellTiter-Glo ATP luminescence.
The nature of assay [3]: growth inhibition of DIPG glioma cells, dose response, cell-based, SU-DIPG-IV, MIPE4.0, CellTiter-Glo, qHTS (AID 1347063).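 Also: compound exposure lasted 48 hours before the viability readout.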 The note with it: SU-DIPG-IV viability, CellTiter-Glo ATP luminescence.
A short description of assay [4]: SU-DIPG-VI glioma cell viability, MIPE4.0 library, CellTiter-Glo luminescence, qHTS (AID 1347066).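 Also: cells exposed to compound for 48 hours before readout.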 The conditions noted are these: CellTiter-Glo ATP luminescence.
Assay [5] is described as follows: growth inhibition of DIPG glioma cells, dose response, cell-based, SU-DIPG-XIII, MIPE5.0, CellTiter-Glo, qHTS (AID 1347064; cut-off not given, nearly all actives have AC50 up to about 23 µM;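 also: cells exposed to compound for 48 hours before the viability read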). The note with it: SU-DIPG-XIII viability, CellTiter-Glo ATP luminescence.
Assay [6] in a line: viability loss in pontine glioma line – cell-based, SU-DIPG-XXV, MIPE5.0, CellTiter-Glo, qHTS, dose response (AID 1347065; cut-off not given, nearly all actives have AC50 up to about 26 µM;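 also: cells exposed to compound for 48 hours before ATP readout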). The note with it: CellTiter-Glo ATP luminescence.
Assay [7] in a line: JHH-DIPG-1 glioma cell viability, MIPE5.0 library, CellTiter-Glo luminescence, qHTS (AID 1347067; cut-off not given, nearly all actives have AC50 up to about 26 µM;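 also: cells exposed to compound for 48 hours before readout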). The note with it: JHH-DIPG-1 glioma viability, CellTiter-Glo ATP luminescence.
A short description of assay [8]: SU-DIPG-XXV glioma cell viability, MIPE5.0 library, qHTS (AID 1347068; cut-off not given, nearly all actives have IC50 up to about 30 µM). (In general: In qHTS, concentration-response curves come from the screen itself.)
The nature of assay [9]: LFS_MB_P medulloblastoma growth inhibition, cell-based, chromothripsis tumors, cisplatin or BGB combos (AID 1671449; in the data active = inhibition above about 80%;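 also: cells exposed for 96 hours; 0% = vehicle DMSO and 100% = killing by high DMSO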). The note with it: LFS_MB_P medulloblastoma cells.
Assay [10] in a line: HDN33 neuroblastoma growth inhibition, cell-based, chromothripsis tumors, cisplatin or BGB combos (AID 1671450; in the data active = inhibition above about 80%;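 also: cells exposed to compound for four days; 0% = vehicle DMSO and 100% = cell killing by high DMSO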). The conditions noted are these: HDN33 neuroblastoma cells, stronger effect = higher value.
Assay [11] in a line: ICB984 medulloblastoma cell growth inhibition, synergistic combos for chromothripsis tumors, cisplatin or BGB combos (AID 1671451; call rule not given here;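 also: cells exposed for 96 hours before readout; 0% = vehicle DMSO and 100% = killing by high DMSO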). The conditions noted are these: ICB984 medulloblastoma cells, drug combinations, stronger effect = higher value.
The nature of assay [12]: HTB85 osteosarcoma cell growth inhibition, synergistic combos for chromothripsis tumors, BGB or cisplatin IC20 combos (AID 1671453; in the data active = inhibition above about 80%;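 also: cells exposed for 96 hours before readout; 0% = vehicle DMSO and 100% = high DMSO killing control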). The note with it: HTB85 osteosarcoma cells, drug combinations, stronger effect = higher value.
Assay [13] can be described thus: MDA-MB-436 breast carcinoma cell growth inhibition, synergistic combos for chromothripsis tumors, BGB or cisplatin combos (AID 1671458; call rule not given here;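 also: cells exposed for 96 hours; 0% = vehicle DMSO and 100% = killing by high DMSO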). The note with it: MDA-MB-436 breast carcinoma growth inhibition, drug combinations, stronger effect = higher value.
The nature of assay [14]: growth inhibition of BT084 medulloblastoma cells, cell-based, ICGC_MB145, cisplatin and BGB IC40 combos (AID 1671461; in the data active = inhibition above about 80%;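 also: cells exposed to drugs for 96 hours; 0% = vehicle DMSO and 100% = high DMSO full killing control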). The conditions noted are these: drug combinations, stronger effect = higher value.
Assay [15] can be described thus: growth inhibition of RCMB18 medulloblastoma cells, cell-based, cisplatin and BGB IC40 combos (AID 1671462; in the data active = inhibition above about 80%;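 also: cells exposed to compound for four days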). The conditions noted are these: stronger effect = higher value.
Assay [16] is described as follows: growth inhibition of CRL1545 osteosarcoma cells, cell-based, cisplatin and BGB IC20 combos (AID 1671464; in the data active = inhibition above about 80%;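 also: cells exposed to compound for 96 hours before readout; 0% = vehicle DMSO and 100% = high DMSO killing control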). The conditions noted are these: stronger effect = higher value.
Setting [17] is: measured here: with BGB IC20 combination, at 0.5 µM.
Setting [18] is: measured here: with cisplatin IC20 combination, at 0.5 µM.

The structures appear in SMILES notation. Results filed as inconclusive are left out. The source made the active and inactive calls. Unless noted, the limit is not given here; nearly all actives have AC50 up to about 30 µM.

In general, AC50 refers to the concentration giving half of the maximal activity seen. For orientation: inhibition means the change of the read-out against control, counted positive when it falls.

As for `NC1CCC(Nc2nc(Nc3ccc(C(=O)N4CCCCC4)cc3)c3ncn(-c4cccc(F)c4)c3n2)CC1` (stereo not drawn), the compound was classed as inactive in [1], in [2], in assay [3] and in [4].

For `N#CC1(c2cccc(C(=O)Nc3cc(Oc4ccc5nc(NC(=O)C6CC6)sc5n4)ccc3F)c2Cl)CC1`, the AC50 in [1] was 0.935 µM (active); in assay [2], 18.7 µM (active); in [5], 0.742 µM (active); in assay [6] it was 0.833 µM (active). Besides, the call in assay [4] was inactive.

For `CC(C)OC(=O)[C@H](C)N[P@](=O)(OC[C@H]1O[C@@H](n2ccc(=O)[nH]c2=O)[C@](C)(F)[C@@H]1O)Oc1ccccc1`, the result in assay [1], in assay [2], in [3], in assay [4] and in [8] was inactive. Also, in assay [7], the AC50 is 2.63 µM (active). In addition, the inhibition in assay [9] (at 0.5 µM, stronger effect = higher value) is -27.6% (inactive); in [9] (measured here: combination with BGB IC20, at 0.005 µM) it was -8.86%; in assay [9] (measured here: combination with BGB IC40, at 0.005 µM), -29.9%; in [9] (measured here: combination with BGB IC40, at 0.05 µM), -32.6%; in [9] (measured here: combination with cisplatin, at 0.5 µM, stronger effect = higher value), -25.8%; in assay [9] (measured here: combination with cisplatin, at 5 µM, stronger effect = higher value), -29.3%. Further, the inhibition was -36.1% in assay [10] (BGB combo, at 5 µM); -7.68% (inactive) in [10] (at 0.5 µM); -4.94% in assay [10] (cisplatin combo, at 5 µM); -9.88% in assay [10] (setting [17]); 5.66% in assay [10] (setting [18]); -12.1% in assay [10] (single agent, at 5 µM). Further, the inhibition in [11] (BGB IC20 combo, at 0.005 µM) was -18%; in [11] (BGB IC40 combo, at 0.005 µM) it was -9.03%; in assay [11] (BGB IC40 combo, at 0.05 µM), -19.6%; in assay [11] (at 0.5 µM), -6.96% (inactive); in assay [11] (cisplatin combo, at 0.05 µM) it was -25.8%; in [11] (cisplatin combo, at 0.5 µM), -2.19%. Further, the inhibition in assay [11] (cisplatin combo, at 5 µM) is -12.1%; in assay [11] (measured here: 5 uM single agent, at 5 µM), -20.9%; in assay [12] (at 0.5 µM) it was 14.1% (inactive); in [12] (measured here: with BGB IC20, at 0.5 µM) it was 45.6%; in [12] (measured here: with BGB IC20, at 5 µM), 9.23%; in assay [12] (measured here: with cisplatin IC20, at 0.5 µM) it was -3.56%. Moreover, the inhibition was 2.16% in assay [12] (measured here: with cisplatin IC20, at 5 µM); 7.57% in [12] (single agent, at 5 µM); -14.4% (inactive) in assay [13] (at 0.5 µM); -6.51% in [13] (measured here: BGB combination, at 0.5 µM); -8.4% in assay [13] (measured here: BGB combination, at 5 µM); -26.3% in assay [13] (measured here: cisplatin combination, at 0.5 µM). The inhibition in [13] (measured here: cisplatin combination, at 5 µM) is -27.6%; in assay [14] (at 0.5 µM), -5.65% (inactive); in assay [14] (cisplatin combination, at 0.5 µM) it was -1.58%; in assay [14] (cisplatin combination, at 5 µM), -68.9%; in assay [14] (measured here: BGB IC40 combination 0.05 uM, at 0.05 µM), -37.9%; in [14] (single agent, at 5 µM), 12.2%. In addition, the inhibition is -12.6% (inactive) in assay [15] (at 0.5 µM); -10.4% in [15] (cisplatin combo, at 5 µM); -14.6% in assay [15] (measured here: BGB IC40 combination, at 0.05 µM); 5.31% in assay [15] (measured here: combination with cisplatin, at 0.5 µM); -3.36% in [15] (single agent, at 5 µM); 22.4% (inactive) in assay [16] (at 0.5 µM). In addition, the inhibition in assay [16] (setting [17]) is 2.82%; in assay [16] (setting [18]), 31.1%; in [16] (single agent, at 0.05 µM), -4.05%; in assay [16] (single agent, at 5 µM), -21.1%.

For the compound `CNc1ccc(C(=O)Oc2cc(ON[N+](=O)N(C)C)c([N+](=O)[O-])cc2C#N)cc1`, the compound was classed as inactive in assay [1], in assay [2], in assay [3] and in assay [4].

Turning to `CN[C@H]1[C@H](O[C@@H]2[C@H](O[C@@H]3[C@@H](O)[C@@H](O)[C@@H](N=C(N)N)[C@@H](O)[C@H]3N=C(N)N)O[C@H](C)[C@@]2(O)C=O)O[C@@H](CO)[C@@H](O)[C@H]1O`, the result in assay [1], in assay [2], in assay [3] and in assay [4] was inactive.

As for `Clc1cccc(-c2nnnn2Cc2cccnc2)c1Cl`, the compound was classed as inactive in assay [1], in assay [2], in [3] and in assay [4].
